Laboratory results: PubChem BioAssay
Calls of active or inactive are those of the source.

Legend:
Albumin (Bos taurus) = Albumin (Bos taurus) (UniProt P02769); assay: compounds binding labelled BSA control protein – biochemical, small-molecule microarray, Alexa647 label, 635/667 nm fluorescence, artefact control for SMM control protein annotation, profiling panel (AID 1118); settings: BSA-A647 binding, fluorescence 635 nm, higher = more signal;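 further: score merges 667 nm emission intensity and signal-to-noise per printed compound spot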
Sequence of Albumin (Bos taurus) (P02769 whole entry, looked up): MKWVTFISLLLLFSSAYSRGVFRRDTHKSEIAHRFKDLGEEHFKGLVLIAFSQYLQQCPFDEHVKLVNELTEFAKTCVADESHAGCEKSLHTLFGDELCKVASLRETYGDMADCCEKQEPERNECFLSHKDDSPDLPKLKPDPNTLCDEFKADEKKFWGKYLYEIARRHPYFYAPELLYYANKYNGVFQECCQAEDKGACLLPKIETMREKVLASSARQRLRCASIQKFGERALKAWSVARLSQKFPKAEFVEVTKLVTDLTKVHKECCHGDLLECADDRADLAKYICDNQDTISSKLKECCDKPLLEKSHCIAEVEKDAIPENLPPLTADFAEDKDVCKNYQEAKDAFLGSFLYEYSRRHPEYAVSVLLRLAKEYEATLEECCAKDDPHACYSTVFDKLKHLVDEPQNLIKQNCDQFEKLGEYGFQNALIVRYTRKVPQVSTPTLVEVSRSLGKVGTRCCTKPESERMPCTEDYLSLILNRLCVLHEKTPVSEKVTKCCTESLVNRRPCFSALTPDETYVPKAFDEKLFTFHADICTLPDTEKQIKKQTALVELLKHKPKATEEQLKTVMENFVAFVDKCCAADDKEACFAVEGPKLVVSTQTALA

[1] = probe aXIP binding to arrayed compounds – biochemical, NeuroSMM set, 635/667 nm fluorescence, primary screen (AID 1119); settings: small-molecule microarray, higher = more signal, called active from +8 up or from −8 down;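 further: probe is the protein aXip251-270 applied at 1 µg/mL to compound-printed slides; binding of probe to printed compounds measured as 667 nm fluorescence plus signal to noise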
[2] = probe aNOTCH3 binding on compound microarray – biochemical, small-molecule microarray, 635/667 nm fluorescence, primary screen (AID 1120); settings: higher = more signal;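 further: probe is a biotin-tagged antibody raised against NOTCH3 rather than NOTCH3 protein; score merges spot fluorescence near 667 nm with spot signal to noise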
[3] = probe aNOTCH2 binding on compound microarray – biochemical, small-molecule microarray, 635/667 nm fluorescence, primary screen (AID 1121); settings: higher = more signal;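 further: score merges feature fluorescence read at 667 nm with its signal to noise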
[4] = biological target: Carbonic anhydrase 2 (Homo sapiens) (UniProt P00918); assay: compounds binding carbonic anhydrase 2 – biochemical, small-molecule microarray, Alexa647-labelled CAII, profiling panel (AID 1122); settings: CAII-A647 binding fluorescence, higher = more signal
[5] = COS7 lysate on small-molecule microarray, probe aHis, 635 nm (AID 1123); settings: COS7 cell lysate, fluorescence, higher = more signal;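 further: z-score combines 667nm fluorescence intensity with signal-to-noise per printed compound spot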
[6] = probe aLAP1 signal on lysate-treated microarray – cell lysate, small-molecule microarray, COS7 lysate, primary screen (AID 1124); settings: probe aLAP1, fluorescence, higher = more signal;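 further: lysate comes from COS7 cells expressing LAP1 and is applied at 0.3 µg/mL; score merges spot fluorescence near 667 nm with signal-to-noise over triplicate slides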
Sam68 (KHDRBS1) = assay: compounds binding KHDRBS1 protein – biochemical, small-molecule microarray, 635 nm fluorescence, primary screen (AID 1125); settings: higher = more signal;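 further: score merges 667 nm channel intensity with signal to noise over triplicate slides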
[7] = tested on: Chordin-like protein 2 (CHRDL2); assay: compounds binding chordin-like 2 – biochemical, small-molecule microarray, 635 nm fluorescence, primary screen (AID 1126); settings: fluorescence 635 nm, higher = more signal;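 further: printed compound slides probed with Chrdl2 protein at 4 µg/mL for 1 h at 4 C; score merges 667 nm emission intensity with signal to noise over three replicate slides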
[8] = biological target: Concanavalin-A (Canavalia ensiformis) (UniProt P02866); assay: compounds binding concanavalin A lectin – biochemical, small-molecule microarray, Alexa647 label, 635 nm, artefact control for SMM control protein annotation, primary screen (AID 1127); settings: ConA-A647 binding fluorescence, higher = more signal;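 further: z combines 667 nm emission intensity with signal-to-noise across three replicate slides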
Sequence of Concanavalin-A (Canavalia ensiformis) (P02866 whole entry, looked up): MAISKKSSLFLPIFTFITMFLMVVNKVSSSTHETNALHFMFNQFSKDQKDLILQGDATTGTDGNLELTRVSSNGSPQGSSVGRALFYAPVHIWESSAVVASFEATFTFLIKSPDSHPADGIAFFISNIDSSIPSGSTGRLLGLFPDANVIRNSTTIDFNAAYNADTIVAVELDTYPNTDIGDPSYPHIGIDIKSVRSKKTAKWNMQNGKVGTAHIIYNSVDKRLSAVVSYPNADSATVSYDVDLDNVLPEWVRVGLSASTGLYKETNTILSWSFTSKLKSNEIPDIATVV

[9] = compounds binding Alexa647 anti-His antibody – biochemical, small-molecule microarray, 635 nm fluorescence, artefact control for SMM control protein annotation, primary screen (AID 1128); settings: higher = more signal;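 further: score merges feature fluorescence with signal-to-noise for each printed compound spot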
[10] = tested on: Human papillomavirus type 1a E7 protein (residues 1-88); assay: HPV1a E7 small-molecule binders, primary screen, biochemical, small-molecule microarray, residues 1-88, 635 nm (AID 1129); settings: small-molecule microarray binding, fluorescence 635 nm; higher = more signal
[11] = biological target: Focal adhesion kinase 1 (Homo sapiens) (UniProt Q05397); assay: PTK2 protein binding on printed compound slides – biochemical, small-molecule microarray, 635/667 nm fluorescence, BSA, DTT, primary screen (AID 1130); settings: 635 nm fluorescence, higher = more signal;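 further: composite of spot emission at 667 nm and signal to noise over triplicate slides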
Sequence of Focal adhesion kinase 1 (Homo sapiens) (Q05397 whole entry, looked up): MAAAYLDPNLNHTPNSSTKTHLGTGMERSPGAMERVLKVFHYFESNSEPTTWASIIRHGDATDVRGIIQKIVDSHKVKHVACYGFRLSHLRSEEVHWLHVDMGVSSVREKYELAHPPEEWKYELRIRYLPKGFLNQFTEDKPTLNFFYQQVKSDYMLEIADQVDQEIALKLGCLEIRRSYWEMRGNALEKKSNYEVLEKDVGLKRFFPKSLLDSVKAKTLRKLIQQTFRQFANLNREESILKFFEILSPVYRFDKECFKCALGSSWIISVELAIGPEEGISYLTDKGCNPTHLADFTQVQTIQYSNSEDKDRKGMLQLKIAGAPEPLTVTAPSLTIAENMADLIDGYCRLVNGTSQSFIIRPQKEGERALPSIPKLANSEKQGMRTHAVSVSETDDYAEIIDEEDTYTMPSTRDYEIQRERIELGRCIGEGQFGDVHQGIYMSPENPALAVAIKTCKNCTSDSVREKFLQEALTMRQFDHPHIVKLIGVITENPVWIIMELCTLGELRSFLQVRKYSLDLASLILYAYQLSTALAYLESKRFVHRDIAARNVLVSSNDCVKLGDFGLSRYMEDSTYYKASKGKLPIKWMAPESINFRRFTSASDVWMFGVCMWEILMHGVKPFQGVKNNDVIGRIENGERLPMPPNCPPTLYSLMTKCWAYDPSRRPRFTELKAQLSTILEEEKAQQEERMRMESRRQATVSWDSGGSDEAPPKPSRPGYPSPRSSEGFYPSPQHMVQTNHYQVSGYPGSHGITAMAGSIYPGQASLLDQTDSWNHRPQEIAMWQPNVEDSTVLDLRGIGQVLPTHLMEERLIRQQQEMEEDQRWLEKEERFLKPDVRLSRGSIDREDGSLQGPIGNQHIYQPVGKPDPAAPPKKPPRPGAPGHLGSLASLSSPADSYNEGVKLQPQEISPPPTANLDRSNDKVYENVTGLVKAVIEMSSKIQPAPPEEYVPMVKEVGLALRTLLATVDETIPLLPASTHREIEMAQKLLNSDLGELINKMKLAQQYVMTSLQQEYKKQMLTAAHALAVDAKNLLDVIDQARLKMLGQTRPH

[12] = tested on: Fibrinogen (Alexa647-labelled); assay: Alexa647-fibrinogen binding to printed small molecules – biochemical, small-molecule microarray, 635/667 nm fluorescence, artefact control for SMM control-protein annotation, profiling panel (AID 1131); settings: fibrinogen-A647 binding fluorescence, higher = more signal;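 further: z-score merges 667 nm fluorescence with per-spot signal-to-noise over triplicate slides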
[13] = biological target: Follistatin (Homo sapiens) (UniProt P19883); assay: FST protein binding to printed compounds – biochemical, small-molecule microarray, 635/667 nm fluorescence, primary screen (AID 1132); settings: 635 nm fluorescence, higher = more signal
Sequence of Follistatin (Homo sapiens) (P19883 whole entry, looked up): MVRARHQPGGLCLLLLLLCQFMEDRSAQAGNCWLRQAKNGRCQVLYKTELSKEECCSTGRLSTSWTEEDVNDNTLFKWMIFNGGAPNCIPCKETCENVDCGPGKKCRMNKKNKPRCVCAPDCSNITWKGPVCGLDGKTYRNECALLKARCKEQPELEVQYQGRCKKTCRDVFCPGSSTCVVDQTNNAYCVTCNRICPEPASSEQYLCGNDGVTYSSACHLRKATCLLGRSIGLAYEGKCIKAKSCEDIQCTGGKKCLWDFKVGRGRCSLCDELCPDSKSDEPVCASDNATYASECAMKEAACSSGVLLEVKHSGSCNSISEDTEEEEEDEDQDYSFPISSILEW

[14] = biological target: Fibroblast growth factor 2 (Homo sapiens) (UniProt P09038); assay: basic fibroblast growth factor binding to printed compounds – biochemical, small-molecule microarray, 635/667 nm fluorescence, primary screen (AID 1133); settings: FGF2, fluorescence 635/667, higher = more signal
Sequence of Fibroblast growth factor 2 (Homo sapiens) (P09038 whole entry, looked up): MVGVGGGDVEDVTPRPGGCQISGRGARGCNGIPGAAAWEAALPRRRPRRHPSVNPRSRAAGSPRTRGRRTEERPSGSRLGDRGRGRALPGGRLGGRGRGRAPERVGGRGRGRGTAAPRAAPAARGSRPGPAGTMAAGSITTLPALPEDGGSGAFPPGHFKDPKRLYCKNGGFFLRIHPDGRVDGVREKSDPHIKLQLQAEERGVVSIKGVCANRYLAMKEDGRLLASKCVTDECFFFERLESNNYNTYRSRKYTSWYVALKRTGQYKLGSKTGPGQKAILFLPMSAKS

[15] = JC-1 mitochondrial potential readout, lung cancer cells – cell-based, A549, JC-1 fluorescence, basal, 24 h, 100 nL, profiling panel (AID 1138); settings: higher = more signal;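 further: A549 lung adenocarcinoma cells under basal conditions with no added stimulus; test concentration not given here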
Lefty1 = Lefty1 protein binding to printed compounds – biochemical, small-molecule microarray, 635/667 nm fluorescence, primary screen (AID 1139); settings: fluorescence 635/667, higher = more signal
[16] = tested on: wheat germ agglutinin (Triticum aestivum), Alexa647-labelled; assay: Alexa647-WGA lectin binding to printed small molecules – biochemical, small-molecule microarray, 635/667 nm fluorescence, artefact control for SMM control-protein annotation, profiling panel (AID 1140); settings: WGA-A647 binding, 635 nm fluorescence, higher = more signal;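 further: score merges 667 nm feature emission with signal to noise over triplicate slides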
[17] = biological target: Luciferin 4-monooxygenase (Photinus pyralis) (UniProt P08659); assay: inhibition of purified Photinus pyralis luciferase – biochemical, luminescence, purified enzyme, 2006 set, primary screen (AID 1141); settings: purified firefly luciferase, SteadyGlo luminescence, 30 min; higher = more signal, called active from +8 up or from −8 down;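 further: cell-free assay with purified firefly luciferase at 100 ng per well in PBS; test concentration not given here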
Sequence of Luciferin 4-monooxygenase (Photinus pyralis) (P08659 whole entry, looked up): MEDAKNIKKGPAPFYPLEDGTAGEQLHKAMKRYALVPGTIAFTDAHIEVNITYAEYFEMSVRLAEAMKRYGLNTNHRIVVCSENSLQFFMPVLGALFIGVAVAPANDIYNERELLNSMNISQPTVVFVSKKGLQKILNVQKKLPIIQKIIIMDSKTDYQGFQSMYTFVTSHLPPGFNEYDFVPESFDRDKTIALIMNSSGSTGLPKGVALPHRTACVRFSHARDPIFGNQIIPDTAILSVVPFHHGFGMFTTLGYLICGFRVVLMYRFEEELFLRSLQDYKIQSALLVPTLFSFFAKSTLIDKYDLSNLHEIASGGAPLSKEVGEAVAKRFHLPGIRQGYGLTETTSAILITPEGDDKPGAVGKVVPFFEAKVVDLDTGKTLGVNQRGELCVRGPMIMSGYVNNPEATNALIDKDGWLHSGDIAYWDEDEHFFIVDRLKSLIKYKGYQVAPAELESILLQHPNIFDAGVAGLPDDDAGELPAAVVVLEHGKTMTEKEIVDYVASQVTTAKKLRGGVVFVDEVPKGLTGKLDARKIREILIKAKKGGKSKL

Structure (SMILES) | composite z-score (Albumin (Bos taurus)) | composite Z-score [1] | composite z-score [2] | composite z-score [3] | composite z-score [4] | composite z-score [5] | composite z-score [6] | composite z-score (Sam68 (KHDRBS1)) | composite z-score [7] | composite z-score [8] | composite z-score [9] | composite z-score [10] | composite z-score [11] | composite z-score [12] | composite z-score [13] | composite z-score [14] | z-score [15] | composite z-score (Lefty1) | composite z-score [16] | z-score [17]
C=C(C(=O)CC[C@H](OC(C)=O)c1cccc(OCCO)c1)C(C)C | -0.757 | 0.562 (inactive) | -0.135 | -0.148 | -0.382 | 0.409 | -0.326 | -0.0177 | -1.23 | -1.21 | -0.734 | -1.35 | -0.311 | -0.0681 | -0.791 | -0.883 | -0.6 | -0.638 | 0.335 | -0.0654 (inactive)
CON(C)C(=O)C=C1C[C@@H](c2cccc(Cl)c2)O[C@@H](c2cccc(Cl)c2)O1 | 0.268 | 0.294 (inactive) | 0.0897 | -0.131 | 0.628 | 0.339 | 0.166 | 0.474 | 0.648 | 1.01 | 1.15 | 0.878 | 0.441 | 0.472 | 0.412 | 0.372 | 3.69 | 0.669 | 0.462 | -0.344 (inactive)
O=C1O[C@@H](c2ccccc2)[C@@H](c2ccccc2)N2[C@@H](c3ccc(O)cc3)[C@]3(C(=O)Nc4ccc(C#CCCO)cc43)[C@@H](C(=O)NC[C@H](O)c3ccccc3)[C@H]12 | 0.273 | 1.62 (inactive) | -0.158 | -0.167 | 0.724 | -0.112 | 0.102 | 0.249 | -1.39 | -0.101 | 0.206 | -0.386 | -0.141 | -1.38 | -0.162 | -1.11 | -1.57 | 0.0328 | 1.12 | 0.411 (inactive)
C=CCOC(=O)[C@@H]1[C@H]2C(=O)O[C@H](c3ccccc3)[C@H](c3ccccc3)N2[C@H](c2ccc(OCCOC(=O)[C@H]3C[C@H]4C(=O)N[C@@H](CC(C)C)C(=O)N4[C@H]3c3ccc(O)cc3)cc2)[C@@]12C(=O)Nc1ccc(I)cc12 | -1.13 | 0.761 (inactive) | 0.154 | -0.153 | 0.609 | 2.3 | 0.103 | 1.31 | 0.959 | 1.22 | 2.17 | 1.19 | 0.538 | 0.623 | 1.5 | 1.87 | -0.176 | 1.52 | 0.747 | -0.646 (inactive)
NCCCCCCNC(=O)[C@@H]1C[C@@H]2C(=O)N3CCC[C@H]3C(=O)N2[C@@H]1c1ccc(O)cc1 | 0.654 | -0.259 (inactive) | -0.0647 | -0.182 | 0.291 | 1.32 | 0.81 | 1.25 | 0.417 | 1.15 | 0.508 | 1.18 | 0.439 | 0.578 | 1.41 | 1.29 | 0.37 | 1.25 | 0.636 | -0.284 (inactive)
